Data on six molecules can be found in PubChem BioAssay.

Structures are written as SMILES. Active and inactive are the calls of the source.

The test system of test [1] is Human papillomavirus type 1a protein E7 (residues 44-93). Description: HPV1a E7 fragment binders on microarrays, primary screen, biochemical, small-molecule microarray, residues 44-93, 635 nm fluorescence (AID 1108).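 Also: E7 fragment applied at 1 µg/mL in TBST for 1 h at 4 C; score combines spot fluorescence with its signal to noise ratio.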 To be noted: small-molecule microarray binding, fluorescence 635 nm; higher = more signal.
The nature of test [2]: modulators of HCV replicon luciferase signal, primary screen, HCV replication inhibitor project, Huh7 cells, luciferase reporter (AID 1109).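 Also: huh7 hepatoma cells harbouring a luciferase neomycin HCV replicon reporter; luciferase luminescence as measure of HCV replicon replication; test concentration not given here.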 To be noted: 48 h, higher = more signal. For orientation: A replicon is a self-replicating genome or part of one, used to study replication in cells.
Test [3] concerns the target Left-right determination factor 2 (Homo sapiens) (UniProt O00292). Description: LEFTY2 binders on small-molecule microarrays, primary screen, biochemical, small-molecule microarray, 635 nm fluorescence scan (AID 1110). The note with it: LEFTY2 binding, higher = more signal.
The target of test [4] is Calmodulin-1 (Homo sapiens) (UniProt P0DP23). Description: CALM1 binders on microarrays, EGTA buffer, profiling panel, biochemical, small-molecule microarray, Cy5-labelled CALM1 (AID 1111).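 Also: labelled calmodulin applied in Tris saline Tween buffer holding calcium plus EGTA and DTT.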 The note with it: Cy5-CALM1 binding fluorescence, higher = more signal.
Test [5] has the same target. Description: calcium-bound CALM1 binders on microarrays, profiling panel, artefact control for SMM control-protein annotation, biochemical, small-molecule microarray, Cy5-labelled CALM1, plus calcium (AID 1112).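 Also: score merges spot fluorescence with signal to noise from triplicate slides.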 The note with it: Cy5-CALM1 binding fluorescence, higher = more signal.
Test [6] in a line: small-molecule microarray binders of probe aWnt5a, primary screen, biochemical, biotinylated probe, 635/667 nm fluorescence (AID 1113).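 Also: score merges 667 nm fluorescence intensity with signal-to-noise per printed feature.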 To be noted: higher = more signal.
Test [7] in a line: small-molecule microarray binders of probe aShh, primary screen, biochemical, biotinylated probe, 635/667 nm fluorescence (AID 1114).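 Also: probe is biotin-labelled aShh protein from a stem cell growth factor screen; measures binding of labelled protein to compounds printed on the slide; score merges feature fluorescence at 667 nm with signal-to-noise.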 The note with it: higher = more signal.
Test [8] can be described thus: small-molecule microarray binders of probe aNog, primary screen, biochemical, biotinylated probe, 635/667 nm fluorescence (AID 1115).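 Also: probe is biotinylated aNog protein used at 0.15 µg/mL for 1 h at 4 C; z-score combines 667 nm fluorescence of each spot with its signal to noise.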 To be noted: higher = more signal.
The target of test [9] is Torsin-1A-interacting protein 1 (Homo sapiens) (UniProt Q5JTV8). Description: LAP1 binders from COS7 cell lysate, primary screen, small-molecule microarray, 635/667 nm fluorescence (AID 1116). The note with it: COS7-hLAP1 lysate binding, 635 nm fluorescence, higher = more signal.
Chain of Torsin-1A-interacting protein 1 (Homo sapiens) (Q5JTV8 whole entry, looked up): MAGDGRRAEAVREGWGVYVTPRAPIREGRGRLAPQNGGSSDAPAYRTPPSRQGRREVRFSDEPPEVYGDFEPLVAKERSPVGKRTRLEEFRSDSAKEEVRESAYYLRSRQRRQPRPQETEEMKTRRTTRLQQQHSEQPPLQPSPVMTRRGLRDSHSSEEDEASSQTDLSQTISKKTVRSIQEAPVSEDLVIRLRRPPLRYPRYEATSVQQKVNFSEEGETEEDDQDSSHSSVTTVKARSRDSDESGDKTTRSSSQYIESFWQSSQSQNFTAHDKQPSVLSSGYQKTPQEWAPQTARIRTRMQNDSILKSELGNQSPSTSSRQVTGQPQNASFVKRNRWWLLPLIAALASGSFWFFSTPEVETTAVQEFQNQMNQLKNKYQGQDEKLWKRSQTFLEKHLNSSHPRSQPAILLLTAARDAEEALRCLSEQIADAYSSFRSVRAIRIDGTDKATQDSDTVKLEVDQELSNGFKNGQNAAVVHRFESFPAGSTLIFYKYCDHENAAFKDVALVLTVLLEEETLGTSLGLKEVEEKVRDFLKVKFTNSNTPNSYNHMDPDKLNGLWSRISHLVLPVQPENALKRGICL
In test [10] the target is Alpha-bungarotoxin (Bungarus multicinctus) (UniProt P60615). Description: alpha-bungarotoxin binders on microarray, profiling panel, artefact control for SMM control protein annotation, biochemical, small-molecule microarray, Alexa647 label, 635/667 nm fluorescence (AID 1117). To be noted: alpha-BTX-A647 binding fluorescence, higher = more signal.
Chain of Alpha-bungarotoxin (Bungarus multicinctus) (P60615 whole entry, looked up): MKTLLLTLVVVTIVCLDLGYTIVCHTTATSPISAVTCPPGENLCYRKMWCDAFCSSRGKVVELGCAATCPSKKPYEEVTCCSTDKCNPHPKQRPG
The target of the next test is Albumin (Bos taurus) (UniProt P02769). Description: bovine serum albumin binders on microarray, profiling panel, artefact control for SMM control protein annotation, biochemical, small-molecule microarray, Alexa647 label, 635/667 nm fluorescence (AID 1118).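 Also: score merges 667 nm emission intensity and signal-to-noise per printed compound spot.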 The note with it: BSA-A647 binding, fluorescence 635 nm, higher = more signal.
Chain of Albumin (Bos taurus) (P02769 whole entry, looked up): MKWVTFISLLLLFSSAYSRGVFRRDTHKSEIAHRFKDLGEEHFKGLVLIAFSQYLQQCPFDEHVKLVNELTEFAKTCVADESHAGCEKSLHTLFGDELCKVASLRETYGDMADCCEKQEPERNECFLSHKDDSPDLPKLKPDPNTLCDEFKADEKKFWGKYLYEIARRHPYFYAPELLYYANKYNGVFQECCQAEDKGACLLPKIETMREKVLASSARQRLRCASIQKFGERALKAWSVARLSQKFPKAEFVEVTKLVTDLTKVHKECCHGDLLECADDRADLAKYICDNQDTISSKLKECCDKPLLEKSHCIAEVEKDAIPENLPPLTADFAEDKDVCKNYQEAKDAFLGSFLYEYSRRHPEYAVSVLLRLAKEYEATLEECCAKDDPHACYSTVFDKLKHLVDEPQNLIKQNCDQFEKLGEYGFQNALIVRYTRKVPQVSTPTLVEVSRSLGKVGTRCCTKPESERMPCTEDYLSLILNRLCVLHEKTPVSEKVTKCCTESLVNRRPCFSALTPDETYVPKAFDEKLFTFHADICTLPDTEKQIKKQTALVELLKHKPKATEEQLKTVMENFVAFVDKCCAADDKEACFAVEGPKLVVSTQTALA
A short description of test [11]: small-molecule microarray binders of probe aXIP, primary screen, biochemical, NeuroSMM set, 635/667 nm fluorescence (AID 1119).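 Also: probe is the protein aXip251-270 applied at 1 µg/mL to compound-printed slides; binding of probe to printed compounds measured as 667 nm fluorescence plus signal to noise.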 The note with it: higher = more signal, called active from +8 up or from −8 down.
A short description of test [12]: small-molecule binders of probe aNOTCH3, primary screen, biochemical, small-molecule microarray, 635/667 nm fluorescence (AID 1120).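 Also: probe is a biotin-tagged antibody raised against NOTCH3 rather than NOTCH3 protein; score merges spot fluorescence near 667 nm with spot signal to noise.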 To be noted: higher = more signal.
Test [13] is described as follows: small-molecule binders of probe aNOTCH2, primary screen, biochemical, small-molecule microarray, 635/667 nm fluorescence (AID 1121).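 Also: score merges feature fluorescence read at 667 nm with its signal to noise.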 To be noted: higher = more signal.
Test [14] deals with Carbonic anhydrase 2 (Homo sapiens) (UniProt P00918). Description: CAII small-molecule binders, profiling panel, biochemical, small-molecule microarray, Alexa647-labelled CAII (AID 1122). The note with it: CAII-A647 binding fluorescence, higher = more signal.
A short description of test [15]: COS7 lysate on small-molecule microarray, probe aHis, 635 nm (AID 1123).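 Also: z-score combines 667nm fluorescence intensity with signal-to-noise per printed compound spot.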 To be noted: COS7 cell lysate, fluorescence, higher = more signal.
Test [16] in a line: compound binding in COS7 lysate, probe aLAP1, primary screen, cell lysate, small-molecule microarray (AID 1124).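 Also: lysate comes from COS7 cells expressing LAP1 and is applied at 0.3 µg/mL; score merges spot fluorescence near 667 nm with signal-to-noise over triplicate slides.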 The note with it: probe aLAP1, fluorescence, higher = more signal.
The next test has as its system Sam68 (KHDRBS1). Description: Sam68 small-molecule binders, primary screen, biochemical, small-molecule microarray, 635 nm fluorescence (AID 1125).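 Also: score merges 667 nm channel intensity with signal to noise over triplicate slides.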 To be noted: small-molecule microarray binding, higher = more signal.
Test [17] concerns Chordin-like protein 2 (CHRDL2). Description: CHRDL2 small-molecule binders, primary screen, biochemical, small-molecule microarray, 635 nm fluorescence (AID 1126).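 Also: printed compound slides probed with Chrdl2 protein at 4 µg/mL for 1 h at 4 C; score merges 667 nm emission intensity with signal to noise over three replicate slides.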 To be noted: small-molecule microarray binding, fluorescence 635 nm; higher = more signal.
Test [18] concerns the target Concanavalin-A (Canavalia ensiformis) (UniProt P02866). Description: ConA small-molecule binders, primary screen, artefact control for SMM control protein annotation, biochemical, small-molecule microarray, Alexa647 label, 635 nm (AID 1127).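 Also: z combines 667 nm emission intensity with signal-to-noise across three replicate slides.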 To be noted: ConA-A647 binding fluorescence, higher = more signal.

Chain of Left-right determination factor 2 (Homo sapiens) (O00292 whole entry, looked up): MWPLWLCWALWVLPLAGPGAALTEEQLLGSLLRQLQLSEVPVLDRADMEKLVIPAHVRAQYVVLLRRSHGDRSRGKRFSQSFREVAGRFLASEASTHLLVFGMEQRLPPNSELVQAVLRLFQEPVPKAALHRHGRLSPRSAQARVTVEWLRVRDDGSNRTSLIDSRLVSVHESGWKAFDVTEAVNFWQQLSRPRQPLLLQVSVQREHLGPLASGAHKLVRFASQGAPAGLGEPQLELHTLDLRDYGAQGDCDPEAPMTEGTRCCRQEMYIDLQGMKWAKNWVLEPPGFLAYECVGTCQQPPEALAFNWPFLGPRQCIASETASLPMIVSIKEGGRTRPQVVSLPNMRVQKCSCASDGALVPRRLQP
Chain of Concanavalin-A (Canavalia ensiformis) (P02866 whole entry, looked up): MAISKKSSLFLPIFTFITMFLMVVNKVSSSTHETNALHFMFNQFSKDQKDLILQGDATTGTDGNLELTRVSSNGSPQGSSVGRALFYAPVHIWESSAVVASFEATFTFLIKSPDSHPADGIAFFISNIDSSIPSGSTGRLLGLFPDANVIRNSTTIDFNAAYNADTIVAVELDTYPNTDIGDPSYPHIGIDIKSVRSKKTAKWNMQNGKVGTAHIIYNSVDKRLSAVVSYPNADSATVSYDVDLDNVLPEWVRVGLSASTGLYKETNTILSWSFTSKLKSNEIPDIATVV

For `C[N+](C)(C)CCCC[C@@H]1NC(=O)[C@H]2C[C@@H](C(=O)NCCCCCCNC(=O)CS)[C@@H](c3ccc(O)cc3)N2C1=O`, the composite z-score was -1.07 in test [1]; -1.4 in test [3]; -0.493 in test [4]; 0.55 in [5]; -0.178 in test [6]; -0.138 in test [7]. The composite z-score in test [8] is -0.0604; in [9] it was 1.51; in test [10], 0.539; with Albumin (Bos taurus), 0.329; in test [12], -0.437; in test [13], -0.0764. Moreover, the composite z-score in test [14] is 0.501; in test [15], 0.483; in test [16], 1.49; in the test on Sam68 (KHDRBS1) it was -0.611; in test [17], 0.0077; in test [18] it was -2.35. In test [2], this molecule showed a z-score of -0.237. In [11], the composite Z-score was -0.921 (inactive).

Turning to `COc1ccc(NN2C(C(O)c3ccc(N(C)C)cc3)C=CC3C(=O)N(C4CCCCC4)C(=O)C32)cc1` (stereo not given), the composite z-score is 1.42 in test [1]; -0.146 in test [3]; 1.21 in test [4]; 0.651 in test [5]; 0.351 in test [6]; -0.0248 in [7]. The composite z-score amounted to 0.42 in [8]; 1.22 in test [9]; 1.72 in [10]; 0.906 in the test with Albumin (Bos taurus); 0.391 in test [12]; 0.0992 in [13]. In addition, the composite z-score was 0.689 in test [14]; 2.13 in [15]; 0.414 in [16]; 1.31 with Sam68 (KHDRBS1); 0.212 in [17]; 1.16 in test [18]. For the same molecule, the z-score in [2] is -0.581. In addition, in test [11], the composite Z-score is -0.247 (inactive).

Consider `C=CCNC(=O)[C@@H]1[C@H]2C(=O)O[C@H](c3ccccc3)[C@H](c3ccccc3)N2[C@H](c2ccc(OCCO)cc2)[C@@]12C(=O)N(C(=O)OCCOC)c1ccc(C#CCNC(N)=O)cc12`, for which the composite z-score in test [1] is 0.79; in test [3], 0.735; in test [4], 0.597; in [5], 0.386; in [6] it was 0.0136; in test [7], 0.275. The composite z-score in test [8] was -0.42; in test [9], 0.55; in test [10], 1.53; with Albumin (Bos taurus), -0.178; in test [12], 0.163; in test [13], -0.0632. Besides, the composite z-score turned out to be 0.513 in test [14]; 1.02 in [15]; 0.662 in test [16]; 1.3 in the test with Sam68 (KHDRBS1); 0.305 in test [17]; 1.1 in test [18]. This molecule registered a z-score in [2] of -0.635. Further, the composite Z-score in test [11] is 0.0253 (inactive).

As for `CC(C)(C)OC(=O)CC[C@@]1(C(=O)N2CCCCC2)N=C(c2ccc(OCCCO)cc2)O[C@@H]1c1ccccc1`, the composite z-score in [1] was 1.44; in test [3] it was 0.0209; in test [4], 1.72; in test [5], -0.0506; in test [6], 0.168; in [7], 0.476. Also, the composite z-score in test [8] is 0.414; in test [9], 0.774; in [10], 0.873; with Albumin (Bos taurus) it was 0.962; in test [12], 0.372; in test [13], -0.0659. Further, the composite z-score in test [14] was 0.781; in test [15], 2.59; in test [16], 0.796; with Sam68 (KHDRBS1), 1.29; in test [17] it was -0.409; in test [18], 0.719. In [2], this molecule registered a z-score of -1.49. Further, in test [11], the composite Z-score was -0.317 (inactive).

Regarding `CCCC1(C(=O)OC)C=C2C(=C(c3ccccc3)C(=O)C2C)CN1` (stereo not given), the composite z-score in [1] was -0.719; in [3], 0.0193; in [4], 0.155; in test [5] it was -0.253; in test [6], -0.0203; in test [7] it was 0.108. In addition, the composite z-score in test [8] was 1.75; in test [9], 1.05; in test [10], 0.287; in the test with Albumin (Bos taurus), -0.0235; in test [12] it was 0.0365; in test [13] it was 0.015. In addition, the composite z-score in test [14] is 0.756; in test [15], 1.51; in test [16], 0.959; with Sam68 (KHDRBS1), 0.0707; in test [17] it was 0.108; in test [18], -1.13. For the same molecule, the z-score in test [2] was -1.85. Moreover, the composite Z-score in test [11] is 0.589 (inactive).

`OB1C=CCC(CCc2ccccc2)O1` (stereo not given): the composite z-score was -1.86 in [1]; -0.32 in test [3]; -0.961 in test [4]; -0.455 in test [5]; -0.263 in test [6]; -0.117 in [7]. The composite z-score is -0.39 in test [8]; 0.363 in [9]; -0.725 in test [10]; -0.923 with Albumin (Bos taurus); -0.191 in [12]; -0.153 in test [13]. The composite z-score in test [14] is -0.498; in test [15] it was -0.622; in test [16] it was -0.803; with Sam68 (KHDRBS1), -1.31; in test [17] it was 0.317; in [18], -1.34. The molecule further yielded a z-score in test [2] of 1.1. Further, the composite Z-score in [11] was -0.601 (inactive).
